Pol kappa inh: blocks human DNA polymerase kappa activity. Q9UBT6. 400,000 compounds, 0.53% hits. Potency, µM (doses to about 107 µM), for inactives: at the top dose activity, negative = inhibition, most hits filed as inhibitors. purified Pol kappa, fluorescent DNA synthesis assay, 10 min; also: % is scaled to controls: 0 for no effect and ±100 for the full control effect
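10 nM Pol kappa preincubated 15 min at room temperature with compounds, then reaction started with substrate at 50 nM final. Fluorescence read kinetically at 0 and 10 min; buffer-only wells served as negative control.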
Pol iota inh: inhibitors of human DNA polymerase iota; AID 588590; Potency, µM (top dose mostly 115 µM), for the others: at the highest dose activity, negative = inhibition, usual class: inhibitors; Pol iota fluorescent replication assay, 10 min; Q9UNA4; 390,000 compounds, 1% hits
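Fluorescent replication assay read twice, at 0 min and 10 min after adding 50 nM (final) substrate. Enzyme (10 nM) and compounds were first incubated 15 min at room temperature; enzyme-free buffer wells were negative controls.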
FEN1 inhibitor: blocks human flap endonuclease 1 | 390,000 compounds, 0.35% hits | Recombinant FEN1 flap cleavage, fluorescence, 15 min | Potency, µM (top dose mostly 114 µM), for inactives: top-dose activity change, negative = inhibition, hits mostly inhibitors | P39748; also: % is scaled to controls: 0 for no effect and ±100 for the full control effect; nearly all actives have a fitted effect of over 65% in size
Target sequence (P39748 whole entry, looked up): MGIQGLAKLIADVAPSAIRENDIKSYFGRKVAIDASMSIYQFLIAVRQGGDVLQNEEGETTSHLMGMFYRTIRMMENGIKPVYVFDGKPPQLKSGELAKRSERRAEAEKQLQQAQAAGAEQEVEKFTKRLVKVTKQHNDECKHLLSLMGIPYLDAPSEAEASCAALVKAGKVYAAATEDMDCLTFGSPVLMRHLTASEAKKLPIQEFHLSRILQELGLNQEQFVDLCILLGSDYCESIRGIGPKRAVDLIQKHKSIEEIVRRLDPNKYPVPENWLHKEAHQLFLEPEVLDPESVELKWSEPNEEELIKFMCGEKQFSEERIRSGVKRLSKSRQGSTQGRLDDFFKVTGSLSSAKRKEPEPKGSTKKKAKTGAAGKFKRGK
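Read-out was taken twice, immediately and after 15 min, following addition of 50 nM substrate to 10 nM FEN1 that had sat with test compound for 15 min at room temperature. Curves came from a four-parameter Hill model.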
WRN inhibitor: blocks human WRN helicase; Q14191; WRN helicase unwinding, fluorescent forked duplex, kinetic; Potency, µM (top dose mostly 114 µM), inactives show top-dose activity change, negative = inhibition, hits mostly inhibitors; 360,000 compounds, 0.46% hits; also: % is scaled to controls: 0 for no effect and ±100 for the full control effect; nearly all actives have a fitted effect of over 55% in size
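Primary qHTS, 1536-well format. 20 nM WRN + compound, 15 min RT; start with 100 nM forked fluorophore/quencher duplex, 2 mM ATP (final); kinetic read ex 525/em 598 nm.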
POLH inh: blocks human DNA polymerase eta activity | Q9Y253 | recombinant Pol eta, fluorescent DNA replication assay | Potency, µM (doses to about 114 µM), for the others: at the top dose activity change, negative = inhibition, hits mostly inhibitors | 390,000 compounds, 1.2% hits | AID 588591; also: % is scaled to controls: 0 for no effect and ±100 for the full control effect
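Pol eta at 10 nM preincubated with compounds 15 min at room temperature; reaction started with fluorescent substrate (50 nM final) and read kinetically at 0 and 10 min.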
Pol beta inh: DNA polymerase beta (human) inhibition; P06746; Pol beta primer extension/strand displacement, fluorescence kinetic; Potency, µM (titrated, usually from 114 µM), for inactives: at the highest dose activity change, negative = inhibition, hits mostly inhibitors; 340,000 compounds, 1.3% hits; also: % is scaled to controls: 0 for no effect and ±100 for the full control effect
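Pol beta (10 nM) and compounds were preincubated 15 min at room temperature, then 50 nM substrate (final) started primer extension/strand displacement. Reads were taken at 0 and 10 min; concentration-response data were fitted to a four-parameter Hill equation.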
Starred values were filed as active, the others as inactive; [ ] = another dose, or the depositor's remark. The list is not random: actives were taken first. Their share in the collection is about 2.4%. Calls follow the shape of the dose curve; as a rule, active = well fitted curve in the direction sought with a large enough effect; inconclusive = small, poorly fitted or top-dose-only effect, or another doubt; inactive = no such curve, though single readings can be large; an effect the other way counts as inactive or inconclusive. Potency is read from the fitted curve at half-maximal effect.

Screening COc1cccc2cc(/C(C)=N/Nc3nc(-c4cc(C)ccc4C)cs3)c(=O)oc12 returned Pol kappa inh -7.7%, Pol iota inh -15.3%, FEN1 inhibitor 24.9%, WRN inhibitor inconclusive, POLH inh 50.1µM* and Pol beta inh 39.8µM*.
Screening O=C(NCC(=O)N1CCN(c2ccccc2O)CC1)c1ccco1 returned Pol kappa inh -30.9%, Pol iota inh 79.4µM*, FEN1 inhibitor 3.8%, WRN inhibitor -19.2%, POLH inh -19.0% and Pol beta inh -22.7%.
Screening Cc1ccc(C)c(CN2C(=O)c3ccccc3S(=O)(=O)c3ccc(C(=O)N4CCN(c5ccccn5)CC4)cc32)c1 returned Pol kappa inh -13.0%, Pol iota inh 3.6%, FEN1 inhibitor -9.7% and Pol beta inh 0.9%.
For CC1CCN(C(=O)Nc2ccc3nc(-c4ccco4)c(-c4ccco4)nc3c2)CC1 the results were Pol kappa inh 8.91µM*, Pol iota inh 14.1µM* and FEN1 inhibitor 15.8µM*.
`CC(=O)Nc1ccc(NC2=C/C(=N/S(=O)(=O)c3cccs3)c3ccccc3C2=O)cc1` gave Pol kappa inh -10.9%, Pol iota inh 14.1µM*, FEN1 inhibitor -12.6%, WRN inhibitor -9.0%, POLH inh inconclusive and Pol beta inh inconclusive.
Screening Cc1ccc(-c2csc3nc4c5ccccc5c(NCCCN(C)C)nn4c(=O)c23)cc1 returned Pol kappa inh 7.2%, Pol iota inh 12.0%, FEN1 inhibitor 20µM*, WRN inhibitor 30.2%[57.1 µM], POLH inh -22.2% and Pol beta inh 10.3%.
Nc1c(C(=O)N/N=C/c2ccc(F)cc2)oc2nc(-c3ccccc3)cc(-c3ccco3)c12 was read as Pol kappa inh -4.0%, Pol iota inh 66.5%, FEN1 inhibitor -5.1%, WRN inhibitor -12.1%, POLH inh -26.1% and Pol beta inh 32.0%.
CCN1CCN(c2oc(-c3ccc(COc4ccc(C)cc4)o3)nc2C#N)CC1 was read as Pol kappa inh -22.1%, Pol iota inh 19.3%, FEN1 inhibitor -20.0%, POLH inh -22.8% and Pol beta inh -22.6%.
Screening COc1ccc(CCC(C)N2CCC(Oc3ccc(C(=O)N4CCCC4)cc3)CC2)cc1 (stereo not given) returned Pol kappa inh -3.3%, Pol iota inh 89.1µM*, FEN1 inhibitor 29.8%, WRN inhibitor 2.4%[11.6 µM], POLH inh -13.3% and Pol beta inh -3.3%.
Screening C=CCn1c(SCC(=O)c2ccc(O)c(O)c2)nnc1-c1cccc(OC)c1 returned Pol kappa inh 31.6µM*, Pol iota inh inconclusive, FEN1 inhibitor -5.2%, WRN inhibitor inconclusive and POLH inh 11.2µM*.
`COc1ccc(/C=N/Nc2ncnc3c2[nH]c2ccc(C)cc23)c(OC)c1OC` gave Pol kappa inh -1.6%, Pol iota inh 22.4%, FEN1 inhibitor inconclusive, WRN inhibitor inconclusive, POLH inh 25.1µM* and Pol beta inh 0.6%.
`C=CCOc1c(OC)cc(/C=N/Nc2cccc(C(=O)O)c2)c(Br)c1Br` gave Pol kappa inh inconclusive, Pol iota inh -15.5%, FEN1 inhibitor -14.8%, WRN inhibitor -24.2%, POLH inh inconclusive and Pol beta inh 50.1µM*.
Screening COc1ccc(Cn2c(C3CCCCC3)nc3c(c(=O)c4ccccc4n3C)c2=O)cc1 returned Pol kappa inh -2.5%, Pol iota inh 18.3%, FEN1 inhibitor 0.8%, WRN inhibitor -12.1%, POLH inh inconclusive and Pol beta inh 4.47µM*.
CCc1cccc2c1NC(=O)[C@]21[C@@H]2C(=O)N(Cc3ccccc3)C(=O)[C@@H]2[C@@H]2CCCN21 was read as Pol kappa inh -18.2%, Pol iota inh inconclusive, FEN1 inhibitor -18.8%, WRN inhibitor -12.1%[57.1 µM], POLH inh 22.4µM* and Pol beta inh inconclusive.
For O=C(NCC1CCCO1)c1cc(-c2ccncc2)nc2ccccc12 (stereo not given) the results were Pol kappa inh -13.8%, Pol iota inh 6.8%, FEN1 inhibitor 1.9%, WRN inhibitor -2.7% and POLH inh -9.8%.
Screening O=C(COC(=O)/C=C/c1ccc(Br)o1)Nc1ccccc1F returned Pol beta inh 25.1µM*.
Screening C=C(C)C(=O)Nc1cccc(C2=NOC3(C2)C[C@@H](C(N)=O)N(C(=O)c2ccc(Cl)cc2)C3)c1 (stereo not given in full) returned Pol kappa inh 35.5µM*, Pol iota inh 35.5µM*, FEN1 inhibitor inconclusive, WRN inhibitor 44.7µM*, POLH inh 4.47µM* and Pol beta inh 8.91µM*.

High-throughput results from PubChem BioAssay.
